Records with an inconclusive call do not appear. Activity calls are given as the source filed them. How the source made its calls, unless noted: active means hit-call score of the fitted dose curve at least 0.9, where 1 is the maximum; inconclusive means response in the unintended direction; inactive means score below 0.9.
What was measured:
[1] = read-out: ABC Transporter (ABCB1), ABCB1 (gene 5243); test: CLD_ABCB1_6hr: CellzDirect (CLD) Gene Expression Assay for ABC Transporter (ABCB1) at 6 hours (AID 2283659);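 further: hits raise ABCB1 transcript above the DMSO vehicle baseline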
Outline: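 Primary human hepatocytes (two donor preparations) dosed daily for two days with chemicals at multiple concentrations, 0.2% DMSO vehicle; harvested 6 h post-dose. ABCB1 mRNA induction quantified by qNPA chemiluminescence; gain-of-signal fitted versus DMSO.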

[2] = read-out: Broad substrate specificity ATP-binding cassette transporter ABCG2 (Homo sapiens) (UniProt Q9UNQ0); test: CLD_ABCG2_6hr: CellzDirect (CLD) Gene Expression Assay for ABC Transporter (ABCG2) at 6 hours (AID 2283660)
Outline: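 Primary human hepatocytes dosed daily with chemicals at multiple concentrations (0.2% DMSO vehicle), harvested 6 h after dosing. ABCG2 mRNA induction read by quantitative nuclease protection assay (qNPA) chemiluminescence; gain of signal fitted against DMSO baseline.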

[3] = read-out: xenobiotic metabolism (CYP2C9), CYP2C9 (gene 1559); test: CLD_CYP2C9_6hr: CellzDirect (CLD) Gene Expression Assay for xenobiotic metabolism (CYP2C9) at 6 hours (AID 2283664)
Outline: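 Primary human hepatocytes dosed daily with test chemicals at multiple concentrations; harvested at 6 h. CYP2C9 mRNA induction measured by qNPA chemiluminescence. Gain of signal fitted against 0.2% DMSO vehicle; cytotoxicity annotated from phase-contrast morphology.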

[4] = read-out: alkyl and aryl transferase (GSTA2), GSTA2 (gene 2939); test: CLD_GSTA2_6hr: CellzDirect (CLD) Gene Expression Assay for alkyl and aryl transferase (GSTA2) at 6 hours (AID 2283666)
Outline: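 Primary human hepatocytes from two donor preparations were dosed daily with fresh compound at multiple concentrations, 0.2% DMSO vehicle. GSTA2 mRNA was measured at 6 hours by qNPA chemiluminescence; induction fitted relative to DMSO, with cytotoxicity flagged morphologically.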

[5] = Tanguay_ZF_120hpf_TR_legacy: (Legacy) Oregon State University Tanguay Lab 120 Hour Post-fertilization zebrafish Assay for Touch Response (AID 2283667)
Outline: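 5D WT embryos; static exposure to 120 hpf, 28C, sealed/dark; DMSO 0.64% v/v final. TR scored present/absent; dead embryos excluded. Pos ctrl 5uM trimethyltin chloride.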

[6] = read-out: sulfotransferase (SULT2A), SULT2A1 (gene 6822); test: CLD_SULT2A_6hr: CellzDirect (CLD) Gene Expression Assay for sulfotransferase (SULT2A) at 6 hours (AID 2283669);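 further: hits raise transcript level above the DMSO vehicle baseline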
Outline: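 Primary human hepatocytes from two donor preparations were dosed daily with chemicals or 0.2% DMSO and harvested at 6 h. Transcript induction read by qNPA chemiluminescence, fitted for gain of signal relative to DMSO; morphology-based cytotoxicity annotated.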

[7] = read-out: xenobiotic metabolism (CYP1A1), CYP1A1 (gene 1543); test: CLD_CYP1A1_24hr: CellzDirect (CLD) Gene Expression Assay for xenobiotic metabolism (CYP1A1) at 24 hours (AID 2283673);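 further: CYP1A1 mRNA level by quantitative nuclease protection with chemiluminescence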
Outline: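 Primary human hepatocytes dosed daily with fresh solutions in 0.2% DMSO vehicle. mRNA measured at 24 h by quantitative nuclease protection assay with chemiluminescence; gain-of-signal fit versus DMSO, with morphology-based cytotoxicity flags.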

[8] = read-out: Cytochrome P450 2B6 (Homo sapiens) (UniProt P20813); test: CLD_CYP2B6_6hr: CellzDirect (CLD) Gene Expression Assay for xenobiotic metabolism (CYP2B6) at 6 hours (AID 2283677);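 further: actives raise CYP2B6 transcript above DMSO baseline so AC50 marks an inducer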
Outline: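 Primary human hepatocytes dosed with chemicals at multiple concentrations, vehicle 0.2% DMSO; CYP2B6 mRNA induction measured 6 h after dosing by quantitative nuclease protection assay with chemiluminescence, gain of signal fitted relative to DMSO.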

[9] = read-out: solute carrier (SLC10A1), SLC10A1 (gene 6554); test: LTEA_HepaRG_SLC10A1: Life Technologies and Expression Analysis (LTEA) Assay for solute carrier (SLC10A1) using HepaRG (AID 2283657; active means hit-call score of the fitted dose curve at least 0.9, where 1 is the maximum; inactive means score below 0.9); conditions: mRNA level, 48 h; actives raise or lower the signal
Outline: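 Transcript levels were measured by qRT-PCR after human HepaRG cells received test chemical for 48 hours, up to 100 uM in half-log dilutions. Values come from bidirectional concentration-response fitting relative to 0.5% DMSO vehicle.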

[10] = read-out: matrix metalloproteinase-1 (MMP1), MMP1 (gene 4312); test: LTEA_HepaRG_MMP1: Life Technologies and Expression Analysis (LTEA) Assay for matrix metalloproteinase-1 (MMP1) using HepaRG (AID 2283658; active means hit-call score of the fitted dose curve at least 0.9, where 1 is the maximum; inactive means score below 0.9); conditions: mRNA level, 48 h; actives raise or lower the signal
Outline: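 qRT-PCR (TaqMan, Fluidigm arrays) of MMP1 transcript, normalized against three housekeeping genes and fitted in both directions relative to 0.5% DMSO vehicle. Human HepaRG cultures received duplicate 48 h exposures across 8 points, highest 100 uM with half-log steps.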

[11] = read-out: organic anion transporter (SLCO1B1), SLCO1B1 (gene 10599); test: CLD_SLCO1B1_6hr: CellzDirect (CLD) Gene Expression Assay for organic anion transporter (SLCO1B1) at 6 hours (AID 2283668);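 further: active means mRNA induction above DMSO baseline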
Outline: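 Primary human hepatocytes dosed daily with test chemicals (multiple concentrations) in 0.2% DMSO vehicle; harvested at 6 h. SLCO1B1 mRNA quantified by qNPA chemiluminescence, fitted as gain-of-signal versus DMSO; cytotoxicity from phase-contrast morphology flagged alongside.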

[12] = read-out: Cytochrome P450 (CYP24A1_1), CYP24A1 (gene 1591); test: LTEA_HepaRG_CYP24A1_1: Life Technologies and Expression Analysis (LTEA) Assay for Cytochrome P450 (CYP24A1_1) using HepaRG (AID 2283671; active means hit-call score of the fitted dose curve at least 0.9, where 1 is the maximum; inactive means score below 0.9); conditions: mRNA level, 48 h; actives raise or lower the signal
Outline: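 In this test, gene induction or suppression of CYP24A1 in human HepaRG liver cells is measured by qRT-PCR after 48 h chemical treatment (eight concentrations, maximum 100 uM). Values are fitted bidirectionally relative to DMSO.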

[13] = read-out: glucuronosyltransferase (UGT1A1), UGT1A1 (gene 54658); test: CLD_UGT1A1_6hr: CellzDirect (CLD) Gene Expression Assay for glucuronosyltransferase (UGT1A1) at 6 hours (AID 2283672)
Outline: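 Primary human hepatocytes from two donor preparations, dosed with fresh solutions in 0.2% DMSO, harvested at 6 h. UGT1A1 mRNA measured by qNPA chemiluminescence; induction fitted upward versus DMSO.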

[14] = CLD_ACTIN_6hr: CellzDirect (CLD) Gene Expression Assay for Baseline Control (Actin) at 6 hours (AID 2283676);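 further: active means increased actin mRNA relative to DMSO vehicle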
Outline: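 Primary human hepatocytes dosed with fresh chemical solutions (vehicle 0.2% DMSO), harvested at 6 h. Actin mRNA quantified by quantitative nuclease protection assay with chemiluminescent read-out, as background control relative to DMSO.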

[15] = read-out: Cytochrome P450 2C19 (Homo sapiens) (UniProt P33261); test: CLD_CYP2C19_6hr: CellzDirect (CLD) Gene Expression Assay for xenobiotic metabolism (CYP2C19) at 6 hours (AID 2283678)
Outline: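 Primary human hepatocytes from two donor preparations were dosed daily, with 0.2% DMSO as vehicle, and harvested 6 h after dosing. CYP2C19 mRNA induction was measured by qNPA chemiluminescence and fitted as gain of signal against DMSO.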

[16] = tested on: Thyroperoxidase (TPO), gene 54314; test: CCTE_Simmons_AUR_rTPO: CCTE's Amplex UltraRed Assay for Thyroperoxidase (TPO) Inhibition, Simmons Lab (AID 2283662);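 further: potency for loss of signal meaning inhibition of peroxidase activity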
Outline: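 Rat thyroid microsomes (5 ug protein) with 25 uM Amplex UltraRed and 300 uM H2O2 in 200 mM phosphate buffer, 30 min at 37C in dark; fluorescence 544/590 nm. Eight concentrations, 5 nM–87.5 uM final, 0.5% DMSO, triplicate biological replicates.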

[17] = CCTE_Simmons_CellTiterGLO_HEK293T: Viability Assessment in CCTE's Assays for Thyroperoxidase (TPO) Inhibition, Simmons Lab (AID 2283665);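 on AC50: cells exposed to compound for 24 h before readout; actives reduce ATP signal below DMSO vehicle meaning cytotoxicity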
Outline: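 HEK293T cells in DMEM with 1% FBS, dosed 24 h at 37C with 8 concentrations, 5 nM–87.5 uM final, 0.5% DMSO. ATP measured by CellTiter Glo luminescence; loss of signal vs DMSO, three biological replicates.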

[18] = read-out: xenobiotic metabolism (CYP1A2), CYP1A2 (gene 1544); test: CLD_CYP1A2_6hr: CellzDirect (CLD) Gene Expression Assay for xenobiotic metabolism (CYP1A2) at 6 hours (AID 2283663);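 on AC50: potency is for induction meaning a rise in mRNA above DMSO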
Outline: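 Primary human hepatocytes from two donor preparations, dosed daily with multiple concentrations in 0.2% DMSO and harvested at 6 h. CYP1A2 mRNA induction measured by chemiluminescent qNPA, gain of signal fitted against DMSO; cytotoxicity flagged morphologically.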

[19] = read-out: xenobiotic metabolism (CYP1A1), CYP1A1 (gene 1543); test: CLD_CYP1A1_6hr: CellzDirect (CLD) Gene Expression Assay for xenobiotic metabolism (CYP1A1) at 6 hours (AID 2283661);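 on AC50: potency for transcript induction above DMSO vehicle baseline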
Outline: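 Primary human hepatocytes from two donors, compound versus 0.2% DMSO vehicle. CYP1A1 mRNA measured 6 h after dosing by quantitative nuclease protection assay with chemiluminescent read-out; induction fitted relative to DMSO, cytotoxicity flagged by microscopy.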

[20] = read-out: ABC Transporter (ABCB11), ABCB11 (gene 8647); test: CLD_ABCB11_6hr: CellzDirect (CLD) Gene Expression Assay for ABC Transporter (ABCB11) at 6 hours (AID 2283675);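 further: hits raise ABCB11 mRNA level so AC50 marks induction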
Outline: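 Human primary hepatocytes (two donor preparations) given fresh chemical daily at multiple concentrations, vehicle 0.2% DMSO. ABCB11 mRNA induction measured 6 h after dosing by qNPA chemiluminescence versus DMSO; cytotoxicity annotated from morphology.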

Broad substrate specificity ATP-binding cassette transporter ABCG2 (Homo sapiens), sequence (Q9UNQ0 whole entry, looked up): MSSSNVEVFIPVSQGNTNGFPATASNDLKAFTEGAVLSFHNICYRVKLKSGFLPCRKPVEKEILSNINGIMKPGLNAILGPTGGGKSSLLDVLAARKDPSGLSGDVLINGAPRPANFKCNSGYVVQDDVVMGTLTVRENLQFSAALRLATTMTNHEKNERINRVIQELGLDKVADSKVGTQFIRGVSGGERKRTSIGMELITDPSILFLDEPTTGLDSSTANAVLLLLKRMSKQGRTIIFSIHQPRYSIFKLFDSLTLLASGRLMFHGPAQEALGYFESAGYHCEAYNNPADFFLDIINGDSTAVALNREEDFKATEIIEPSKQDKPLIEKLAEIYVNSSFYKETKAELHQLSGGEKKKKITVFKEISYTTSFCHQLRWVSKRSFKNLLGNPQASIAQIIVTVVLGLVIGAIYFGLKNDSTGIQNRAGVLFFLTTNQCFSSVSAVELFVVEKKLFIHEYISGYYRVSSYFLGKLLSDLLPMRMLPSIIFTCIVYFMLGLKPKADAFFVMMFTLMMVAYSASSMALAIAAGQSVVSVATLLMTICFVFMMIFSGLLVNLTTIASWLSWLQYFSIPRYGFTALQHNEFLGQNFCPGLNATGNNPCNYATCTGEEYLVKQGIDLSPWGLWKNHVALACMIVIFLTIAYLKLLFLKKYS
Cytochrome P450 2C19 (Homo sapiens), sequence (P33261 whole entry, looked up): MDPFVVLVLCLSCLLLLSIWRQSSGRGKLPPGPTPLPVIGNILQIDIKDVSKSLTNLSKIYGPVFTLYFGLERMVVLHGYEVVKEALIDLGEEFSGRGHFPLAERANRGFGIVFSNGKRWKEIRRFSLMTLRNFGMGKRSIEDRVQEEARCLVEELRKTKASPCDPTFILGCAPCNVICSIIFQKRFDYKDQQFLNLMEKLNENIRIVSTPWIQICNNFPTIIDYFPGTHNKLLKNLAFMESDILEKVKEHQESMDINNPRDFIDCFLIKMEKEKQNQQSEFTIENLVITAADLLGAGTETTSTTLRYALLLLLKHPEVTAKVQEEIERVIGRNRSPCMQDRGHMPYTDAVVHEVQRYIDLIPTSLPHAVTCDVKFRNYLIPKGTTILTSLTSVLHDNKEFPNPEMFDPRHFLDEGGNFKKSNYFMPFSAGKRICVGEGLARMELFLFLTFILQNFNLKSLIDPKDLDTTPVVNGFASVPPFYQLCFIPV

## COc1cc(Cl)c(OC)cc1Cl
[1]
  outcome: inactive
[2]
  outcome: inactive
[3]
  outcome: inactive
[4]
  outcome: inactive
[5]
  outcome: inactive
[6]
  outcome: inactive
[7]
  outcome: inactive
[8]
  AC50: 0.618 µM (active)

## CCCCC(C#N)(Cn1cncn1)c1ccc(Cl)cc1 (stereo not drawn)
[9]
  AC50: 83.9 µM (active)
[10]
  outcome: inactive
[1]
  outcome: inactive
[3]
  outcome: inactive
[5]
  AC50: 50.7 µM (active)
[11]
  outcome: inactive
[12]
  outcome: inactive
[13]
  outcome: inactive
[14]
  outcome: inactive
[8]
  AC50: 2.77 µM (active)
[15]
  outcome: inactive

## Clc1nc(Cl)nc(Nc2ccccc2Cl)n1
[2]
  outcome: inactive
[16]
  AC50: 6.29 µM (active)
[17]
  AC50: 83.1 µM (active)
[5]
  outcome: inactive
[11]
  outcome: inactive
[7]
  outcome: inactive
[14]
  outcome: inactive
[8]
  outcome: inactive

## CCOP(=S)(OCC)Oc1nc(Cl)n(C(C)C)n1
[9]
  AC50: 30.4 µM (active)
[10]
  outcome: inactive
[1]
  outcome: inactive
[2]
  outcome: inactive
[16]
  AC50: 31.2 µM (active)
[3]
  outcome: inactive
[17]
  outcome: inactive
[4]
  outcome: inactive
[5]
  outcome: inactive
[12]
  outcome: inactive
[13]
  outcome: inactive
[8]
  AC50: 0.511 µM (active)

## CC1(C)C(C=C(Cl)Cl)C1C(=O)OC(C#N)c1cccc(Oc2ccccc2)c1 (stereo not drawn)
[1]
  outcome: inactive
[2]
  outcome: inactive
[18]
  AC50: 2.15 µM (active)
[4]
  outcome: inactive
[5]
  outcome: inactive
[11]
  outcome: inactive
[14]
  outcome: inactive
[8]
  AC50: 1.54 µM (active)

## CC(C)Oc1cccc(NC(=O)c2ccccc2C(F)(F)F)c1
[9]
  AC50: 74 µM (active)
[10]
  outcome: inactive
[19]
  AC50: 3 µM (active)
[18]
  outcome: inactive
[4]
  outcome: inactive
[5]
  outcome: inactive
[12]
  outcome: inactive
[8]
  AC50: 3.68 µM (active)
[15]
  outcome: inactive

## CC1(C)CCC(=Cc2ccc(Cl)cc2)C1(O)Cn1cncn1 (stereo not drawn)
[2]
  outcome: inactive
[19]
  AC50: 0.00693 µM (active)
[18]
  outcome: inactive
[3]
  outcome: inactive
[4]
  outcome: inactive
[5]
  outcome: inactive
[11]
  outcome: inactive
[7]
  AC50: 4.02 µM (active)
[14]
  outcome: inactive
[8]
  AC50: 1.97 µM (active)
[15]
  outcome: inactive

## CC1(C)CON(Cc2ccccc2Cl)C1=O
[1]
  outcome: inactive
[2]
  outcome: inactive
[19]
  outcome: inactive
[4]
  outcome: inactive
[5]
  outcome: inactive
[20]
  outcome: inactive
[14]
  outcome: inactive
[8]
  AC50: 3.31 µM (active)
[15]
  outcome: inactive

## Nc1c(Cl)c(F)nc(OCC(=O)O)c1Cl
[2]
  outcome: inactive
[19]
  outcome: inactive
[18]
  outcome: inactive
[3]
  outcome: inactive
[5]
  outcome: inactive
[11]
  outcome: inactive
[8]
  outcome: inactive

## CCOc1nc(F)cc2nc(S(=O)(=O)Nc3c(Cl)cccc3Cl)nn12
[2]
  outcome: inactive
[16]
  AC50: 26.5 µM (active)
[3]
  outcome: inactive
[17]
  outcome: inactive
[5]
  outcome: inactive
[11]
  outcome: inactive
[7]
  AC50: 20 µM (active)
[20]
  outcome: inactive
[8]
  AC50: 14.4 µM (active)
[15]
  outcome: inactive

## COc1ccc(-c2ccccc2)cc1NNC(=O)OC(C)C
[1]
  outcome: inactive
[2]
  outcome: inactive
[16]
  AC50: 1.84 µM (active)
[3]
  outcome: inactive
[17]
  AC50: 42.4 µM (active)
[5]
  outcome: inactive
[14]
  outcome: inactive
[8]
  AC50: 6.49 µM (active)

## Cc1ccc(N=CN(C)C=Nc2ccc(C)cc2C)c(C)c1
[2]
  outcome: inactive
[18]
  outcome: inactive
[3]
  outcome: inactive
[4]
  outcome: inactive
[5]
  outcome: inactive
[11]
  outcome: inactive
[6]
  outcome: inactive
[14]
  outcome: inactive
[8]
  outcome: inactive
[15]
  outcome: inactive

## COCC(C)N(C(=O)CCl)c1c(C)csc1C (stereo not drawn)
[2]
  outcome: inactive
[19]
  outcome: inactive
[3]
  outcome: inactive
[4]
  outcome: inactive
[5]
  AC50: 26.3 µM (active)
[11]
  outcome: inactive
[7]
  outcome: inactive
[14]
  outcome: inactive
[8]
  AC50: 6.94 µM (active)

## CCOP(=O)(OCC)Oc1nc(Cl)c(Cl)cc1Cl
[1]
  outcome: inactive
[2]
  outcome: inactive
[19]
  AC50: 3.92 µM (active)
[16]
  AC50: 29 µM (active)
[18]
  AC50: 5.84 µM (active)
[3]
  outcome: inactive
[17]
  AC50: 81.5 µM (active)
[4]
  outcome: inactive
[5]
  outcome: inactive
[11]
  outcome: inactive
[14]
  outcome: inactive
[8]
  AC50: 7.26 µM (active)
[15]
  outcome: inactive
